Inhibition data for 53 molecules are collected here from PubChem BioAssay AID652065 (The Scripps Research Institute Molecular Screening Center, 2013).

The structures appear in SMILES notation. Among all 4,300 compounds or so, about 3,000 (70%) were called active. So high a share suggests a set chosen from earlier hits. The list is a sample of the results. Unmarked numbers belong to inactive results.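 The calls were made as follows: active = inhibition above a per-plate cutoff, the mean inhibition of sample wells plus 3 SD (cut at about 35% in these data); inactive = the rest.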

The nature of the experiment: small molecules binding CAG repeat RNA – biochemical, fluorescence, confirmation (AID 652065).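 Also: loss of TO-PRO-1 fluorescence as compound displaces dye from 1x1 AA loop RNA; 0% = DMSO only wells and 100% = 100 µM mitoxantrone.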 Particulars: r(CAG) RNA repeat, TO-PRO-1 dye displacement fluorescence; at 3 µM; active compounds read high.
Consider `COc1ccc(-c2cc(C(=O)NC(Cc3c[nH]c4ccccc34)C(=O)O)c(C)o2)cc1OC` (stereo not drawn), for which the inhibition is 61.4% (active).

Turning to `O=C(O)c1ccc(NC(=O)c2cn(-c3ccccc3)nc2-c2ccc(Cl)cc2)cc1`, the inhibition was 62.6% (active). Under `CC(C)c1ccc(Nc2nnc(SCC(=O)c3nnc(-c4ccccc4)o3)s2)cc1` stands 56.2% (active); under `O=C(Nc1nncs1)c1ccccc1NS(=O)(=O)c1cccs1`, 30.2%. Next, `N#Cc1c(-c2ccccc2)nc(SCc2cccc(C(F)(F)F)c2)[nH]c1=O`: 80.3% (active). Next, `Cc1cccc(OCC(=O)Nc2ccc(C(=O)O)cc2NC(=O)COc2cccc(C)c2)c1`: 44.8% (active). As for `Cc1ccc(S(=O)(=O)N2[C@@H](c3ccccc3F)C(C(=O)O)=CC[C@H]2c2ccc(Cl)cc2)cc1`, the inhibition was 64.8% (active).

With `COc1ccc(S(=O)(=O)/N=C2\C=C(NS(=O)(=O)c3ccccc3)C(=O)c3ccccc32)cc1`, the inhibition was 85% (active). Next, `CN(C)S(=O)(=O)c1cccc(-c2nn(-c3ccccc3)cc2/C=C2\SC(=S)N(CC(=O)O)C2=O)c1`: 88.1% (active); `C=CCSc1nsc(NC(=O)Nc2cccc(C(C)=O)c2)n1`: 34.4%; `Cc1cc(C)cc(OCC(=O)Nc2cc(NC(=O)COc3cc(C)cc(C)c3)cc(C(=O)O)c2)c1`: 78.6% (active). Under `Cc1ccc2cc(/C=N/Nc3ccc(C(=O)O)cc3)c(Cl)nc2c1` stands 46.6% (active); under `CC(=O)Nc1ccc(-c2csc(NC(=O)Nc3ccccc3)n2)cc1`, 23.1%; under `COc1cccc(/C=N/Nc2ccc(S(=O)(=O)Nc3ccccc3C(=O)O)cc2[N+](=O)[O-])c1O`, 93.9% (active). For the molecule `CN(C(=O)COC(=O)c1cc(-c2ccco2)nc2ccccc12)C1CCS(=O)(=O)C1` (stereo not drawn), the inhibition was 27.6%.

As to `O=C(O)CC/C(=C\c1cc2c(cc1Br)OCO2)c1nc2ccccc2s1`, the inhibition was 50.5% (active). Under `N#Cc1c(-c2ccccc2)cc(-c2ccccc2)nc1SCC(=O)O` stands 44.6% (active); under `Cc1nnc(NC(=O)Nc2ccc(Cl)c(Cl)c2)s1`, 24.5%.

Turning to `Cc1c(C)c2c(OCC(=O)N[C@@H](C(=O)O)c3ccccc3)cc3c(c2oc1=O)CCC(C)(C)O3`, the inhibition is 46.1% (active).

Turning to `COc1ccc(/C=C/C(=O)c2ccc(NS(=O)(=O)c3ccc(C)cc3)cc2)cc1O`, the inhibition was 54.9% (active). With `Cc1ccc(NC(=S)NNC(=O)CSc2nnc(SCc3ccccc3Cl)s2)cc1`, the inhibition was 48.4% (active).

For the molecule `Cc1ccc(S(=O)(=O)N2[C@@H](c3ccc(Br)cc3)C(C(=O)O)=C[C@H]2CC2CCCC2)cc1`, the inhibition was 72.6% (active). Next, `Cc1ccc(-n2c(SCC(=O)Nc3ccc(S(=O)(=O)Nc4nccs4)cc3)nnc2-c2ccncc2)cc1`: 67.3% (active); `Cc1cc(NS(=O)(=O)c2ccc(NC(=O)CSc3nnc(-c4ccc(C(C)(C)C)cc4)n3Cc3ccco3)cc2)nc(C)n1`: 23.6%. Next, `COc1ccc(Cl)cc1-n1c(=S)sc2c(=O)n(-c3ccc(F)cc3)c(SCC(=O)O)nc21`: 28.9%; `CCCCCCC(=O)Nc1nc(C)c(-c2csc(Nc3cc(Cl)ccc3OC)n2)s1`: 21.8%; `COc1ccc2[nH]c3c(C)c4cc[n+](C)cc4c(C)c3c2c1`: 47.5% (active). Under `Cc1ccc(S(=O)(=O)NCCC(c2ccccc2)c2ccccc2)cc1C(=O)O` stands 28%; under `O=C(O)c1ccc(N/N=C/c2cn(-c3ccccc3)nc2-c2cccs2)cc1`, 61.1% (active).

Consider `O=C(NNC(=S)NC(=O)c1cn(-c2ccccc2)nc1-c1ccccc1)c1ccncc1`, for which the inhibition was 54.8% (active).

In the case of `O=C(Nc1nnc(-c2ccccc2)o1)c1cc(-c2cccs2)nc2ccccc12`, the inhibition was 68.2% (active). Take `O=C1CC(c2ccccc2)=NN1c1ccc([N+](=O)[O-])cc1`: the inhibition was 23.7%.

On to `CCc1ccc(N2CC(C(=O)Nc3ccc(S(=O)(=O)Nc4nccs4)cc3)CC2=O)cc1` (stereo not drawn), for which the inhibition is 42% (active). Next, `COc1ccccc1/C=C/C=N/n1c(-c2ccc(Cl)cc2Cl)n[nH]c1=S`: 42.1% (active). Next, `CCc1nnc(NS(=O)(=O)c2ccc(NC(=O)c3cccc(OC(F)(F)C(F)F)c3)cc2)s1`: 56.7% (active); `COc1cccc2sc(NNC(=O)c3nc4ccccc4s3)nc12`: 85% (active). Next, `CC(=O)Nc1ccc(S(=O)(=O)Nc2nc(-c3ccc(C(C)(C)C)cc3)cs2)cc1`: 67.6% (active); `CCOC(=O)c1c(NC(=O)C2CC=CCC2C(=O)O)sc(C)c1CC` (stereo not drawn): 37.1% (active); `Cc1oc2cc([N+](=O)[O-])c(O)c([N+](=O)[O-])c2c1C(=O)c1ccc(Br)cc1`: 50.2% (active).

As for `CC(C)c1nc(SCC(=O)Nc2cccc(C(=O)O)c2)c2c3c(sc2n1)CCCC3`, the inhibition is 61.1% (active).

In the case of `O=c1oc(-c2ccccc2NS(=O)(=O)c2ccc(Cl)cc2)nc2ccccc12`, the inhibition was 17.2%. Next, `O=C(N/N=C/c1c(Cl)[nH]c2ccccc12)c1sc2ccccc2c1Cl`: 22.9%.

Consider `Cc1cc(Br)cn2c(Cc3cccc(F)c3)c(-c3cccc(Br)c3)nc12`, for which the inhibition was 4.39%. With `CC1(C(=O)NS(=O)(=O)c2ccc3ccccc3c2)CCN1C(=O)C1(c2ccc(Cl)cc2)CCC1` (stereo not drawn), the inhibition is 72% (active). Under `Cc1ccc(NC(=O)Nc2nnc(-c3ccncc3)s2)cc1` stands 25.5%; under `Cc1ccc(-n2c(SCC(=O)Nc3ccc(S(=O)(=O)Nc4nccs4)cc3)nnc2-c2ccccn2)cc1`, 60.6% (active); under `N#CCC(=O)Nc1ccc(C(=O)OCC(=O)Nc2sc3c(c2C#N)CCCC3)cc1`, 33.2%. For `O=C(O)c1ccc(NN=CC2=C(N3CCOCC3)/C(=C/c3ccccc3)CC2)cc1`, the inhibition is 70.3% (active). Next, `Cc1cc2nc(-c3ccco3)c(Cc3cccc(F)c3)n2c(C)c1Br`: 30.1%; `O=C(N[C@@H](Cc1c[nH]c2ccccc12)C(=O)O)OCC1c2ccccc2-c2ccccc21`: 63.4% (active). As to `Cc1ccc(OCCC(=O)Nc2ccc(S(=O)(=O)Nc3nccs3)cc2)cc1`, the inhibition is 35% (active). Under `Cc1cccc(C)c1NC(=O)C(c1ccc(C(F)(F)F)cc1)n1c(=O)c(-c2ccco2)nc2ccccc21` (stereo not drawn) stands 26.2%. Under `O=C(Nc1ccccc1)Nc1nnc(COc2ccccc2F)s1` stands 42.2% (active).
